# Measured values from PubChem BioAssay (EPA / NIEHS).
# Results filed as inconclusive are left out. The source made the active and inactive calls. Rule for the calls, unless noted: active = hit-call score of the fitted dose curve at least 0.9, where 1 is the maximum; inactive = score below 0.9.
# What was measured:
# [1] = ACEA_ER_80hr: ACEA Biosciences xCELLigence Real-Time Cell Analysis on Estrogen Receptor Agonism for Proliferation (AID 2282667; active = hit-call score of the fitted dose curve at least 0.9, where 1 is the maximum); settings: T47D proliferation, impedance (xCELLigence), 80 h
# Summary of the method: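 Real-time impedance growth kinetics of human T-47D breast cells read 80 h after dosing, gain-of-signal fitted relative to DMSO. Compounds: 1:4 serial series, top final concentration 100 uM, n = 2.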
# [2] = APR_HepG2_CellCycleArrest_24hr: Apredica 24-hour HepG2 Assay for Cell Cycle Arrest (AID 2282905); settings: imaging, actives raise or lower the signal;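 note: cell cycle arrest scored as ratio of 2N to 4N nuclear DNA content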
# Summary of the method: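 Cell cycle arrest is scored from nuclear DNA content measured by high-content imaging of Hoechst 33342-stained HepG2 cells following 24-hour treatment at ten concentrations up to 200 uM, with DMSO as baseline.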
# [3] = APR_HepG2_NuclearSize_24hr: Apredica 24-hour HepG2 Assay for Nuclear Size (AID 2282907); settings: high-content imaging, actives raise or lower the signal
# Summary of the method: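 Compounds in DMSO (final 0.5%) were added to human HepG2 hepatoma cells at ten concentrations up to 200 uM for 24 hr. Fixed nuclei were stained with Hoechst 33342, and nuclear diameter was quantified from automated images.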
# [4] = APR_HepG2_CellLoss_24hr: Apredica 24-hour HepG2 Assay for Cell Loss (AID 2282908); settings: high-content imaging;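 for AC50: fit in both directions so a hit may be cell loss or gain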
# Summary of the method: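 Cell number is quantified by fluorescence imaging of Hoechst 33342-stained nuclei following dosing at 0.39–200 uM in 0.5% DMSO. Curves are fitted in both directions from the DMSO baseline.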
# [5] = APR_HepG2_MicrotubuleCSK_24hr: Apredica 24-hour HepG2 Assay for Microtubule CSK Stabilty (AID 2282909); settings: HepG2 microtubule cytoskeleton imaging, actives raise or lower the signal
# Summary of the method: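 Steps: dose HepG2 for 24 h (0.39–200 uM, 0.5% DMSO); fix 30 min in 3.7% formaldehyde at room temperature; permeabilize; stain alpha-tubulin 60 min; image microtubule cytoskeleton at 20x. Signal change fitted in both directions relative to DMSO.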
# [6] = APR_HepG2_MitoticArrest_24hr: Apredica 24-hour HepG2 Assay for Mitotic Arrest (AID 2282910); settings: high-content imaging, actives raise or lower the signal
# Summary of the method: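 HepG2 cells, 24 h exposure at 0.39-200 uM (10 concentrations, duplicate, 0.5% DMSO). Fixed, stained for phospho-histone H3 with Hoechst; imaged by high-content microscopy, bidirectional fit versus DMSO.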
# [7] = APR_HepG2_MitoMembPot_24hr: Apredica 24-hour HepG2 Assay for Mitochondrial Membrane Potential (AID 2282911); settings: imaging, actives raise or lower the signal
# Summary of the method: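 Mitochondrial membrane potential imaged via MitoTracker Red CMXRos (250 nM, 30 min pre-fixation) in fixed HepG2 cells with Hoechst nuclear identification. Ten concentrations 0.39–200 uM, 24 h treatment, 0.5% DMSO; CCCP as positive control.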
# [8] = APR_HepG2_MitoMass_24hr: Apredica 24-hour HepG2 Assay for Mitochondrial Mass (AID 2282912); settings: high-content imaging, actives raise or lower the signal
# Summary of the method: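 The liver line HepG2 was dosed in duplicate across a 0.39–200 uM series, with final DMSO held at 0.5% v/v, and harvested at 24 hr. High-content imaging measured mitochondrial dye staining.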
# [9] = APR_HepG2_CellCycleArrest_72hr: Apredica 72-hour HepG2 Assay for Cell Cycle Arrest (AID 2282914); settings: high-content imaging, actives raise or lower the signal
# Summary of the method: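 Read-out: nuclear DNA content from Hoechst 33342 high-content imaging (20x, six fields/well) after 3.7% formaldehyde fixation, fitted bidirectionally against DMSO. Treatment was 72 h in HepG2, ten concentrations 0.39–200 uM, duplicate, 0.5% DMSO.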
# [10] = APR_HepG2_CellLoss_72hr: Apredica 72-hour HepG2 Assay for Cell Loss (AID 2282915); settings: high-content imaging
# Summary of the method: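 HepG2 cells exposed 72 h to compound at 0.39–200 uM (10 concentrations, duplicate) in 0.5% DMSO. Fixed with 3.7% formaldehyde and Hoechst 33342-stained. Imaged at 20x; nuclear count gives cell number, fitted bidirectionally versus DMSO.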
# [11] = APR_HepG2_P-H2AX_72hr: Apredica 72-hour HepG2 Assay for H2AX Phosphorylation (AID 2282916); settings: imaging, actives raise or lower the signal;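 note: phospho-histone H2A.x immunostain intensity per cell marking DNA damage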
# Summary of the method: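 Following 72 hr treatment with 0.39–200 uM compound, HepG2 cells were formaldehyde-fixed, permeabilized and stained for phospho-H2A.x; signal was measured by high-content imaging and fitted bidirectionally against DMSO controls.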
# [12] = APR_HepG2_MitoticArrest_72hr: Apredica 72-hour HepG2 Assay for Mitotic Arrest (AID 2282918); settings: high-content imaging, actives raise or lower the signal
# Summary of the method: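 High-content imaging of fixed human HepG2 cells after 72 h compound exposure (0.39–200 uM, duplicates, 0.5% DMSO); mitotic arrest scored from phospho-histone H3 and nuclear Hoechst staining relative to DMSO.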
# [13] = APR_HepG2_P-H2AX_24hr: Apredica 24-hour HepG2 Assay for H2AX Phosphorylation (AID 2282920); settings: high-content imaging, actives raise or lower the signal
# Summary of the method: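 High-content imaging of phospho-histone H2A.x immunofluorescence, nuclei counterstained with Hoechst 33342, in fixed HepG2 cells. Compounds ran 0.39–200 uM in duplicate for 24 h, final DMSO 0.5%. Signal change fitted both directions against DMSO.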
# [14] = APR_HepG2_StressKinase_72hr: Apredica 72-hour HepG2 Assay for Stress Kinase (AID 2282921); settings: HepG2 stress kinase (phospho-c-Jun) imaging, actives raise or lower the signal
# Summary of the method: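 Fluorescence intensity of Cy3-tagged anti-phospho-c-Jun antibody, quantified per cell from Hoechst-defined nuclei across six images per well, served as the read-out following 72 h exposure (0.39–200 uM, 0.5% v/v DMSO).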
# [15] = APR_HepG2_StressKinase_24hr: Apredica 24-hour HepG2 Assay for Stress Kinase (AID 2282922); settings: HepG2 stress kinase (phospho-c-Jun) imaging, actives raise or lower the signal
# Summary of the method: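 HepG2 cells exposed 24 h to 0.39–200 uM compound in duplicate (0.5% v/v DMSO final). Cells fixed in 3.7% formaldehyde, permeabilized and immunostained for phospho-c-Jun; read by high-content fluorescence imaging, fitted bidirectionally against DMSO.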
# [16] = APR_HepG2_MitoMass_72hr: Apredica 72-hour HepG2 Assay for Mitochondrial Mass (AID 2282924); settings: high-content imaging, actives raise or lower the signal;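 note: MitoTracker Red CMXRos stain intensity per cell imaged as mitochondrial mass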
# Summary of the method: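 HepG2 cells dosed 72 hr at 0.39–200 uM (0.5% DMSO), in duplicate. MitoTracker Red CMXRos 250 nM loaded 30 min before formaldehyde fixation; high-content fluorescence imaging, bidirectional fit versus DMSO.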
# [17] = APR_HepG2_p53Act_24hr: Apredica 24-hour HepG2 Assay for p53 Activation (AID 2282913); settings: high-content imaging, actives raise or lower the signal;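 note: p53 protein immunofluorescence averaged per cell in HepG2 with Hoechst nuclei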
# Summary of the method: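 Fluorescence imaging of formaldehyde-fixed HepG2 cells labelled for p53 and with Hoechst, 24 h after dosing (0.39–200 uM, duplicate wells, 0.5% v/v DMSO). Signal fitted in both directions relative to DMSO.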
# [18] = APR_HepG2_p53Act_72hr: Apredica 72-hour HepG2 Assay for p53 Activation (AID 2282923); settings: high-content imaging, actives raise or lower the signal;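 note: average cellular p53 protein immunofluorescence intensity in HepG2 cells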
# Summary of the method: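 HepG2 monolayers receive test compounds in duplicate at ten concentrations (0.39 through 200 uM) for 72 hr. They are then formaldehyde-fixed, antibody-labelled for p53, Hoechst-stained and imaged, with activity fitted bidirectionally versus DMSO.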
# [19] = APR_HepG2_MicrotubuleCSK_72hr: Apredica 72-hour HepG2 Assay for Microtubule CSK Stabilty (AID 2282919); settings: HepG2 microtubule cytoskeleton, high-content imaging, actives raise or lower the signal
# Summary of the method: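 HepG2 cells were exposed 72 hr to compound at 0.39–200 uM in duplicate (0.5% DMSO final), then fixed and permeabilized. Alpha-tubulin immunofluorescence was imaged by high-content microscopy, with bidirectional fitting against DMSO and taxol as positive control.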
# [20] = APR_HepG2_MitoMembPot_72hr: Apredica 72-hour HepG2 Assay for Mitochondrial Membrane Potential (AID 2282917); settings: imaging, actives raise or lower the signal
# Summary of the method: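 HepG2 cells dosed 72 hr with compound at 0.39–200 uM in duplicate, 0.5% v/v DMSO final. Mitochondria stained with 250 nM MitoTracker Red CMXRos for 30 min before formaldehyde fixation, imaged by high-content fluorescence; bidirectional fit versus DMSO.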
compound,measurement,setting,value
COCc1nnc(-c2ccc[n+]([O-])c2)n1-c1c(Cl)c(Cl)cc2[nH]c(=O)c(=O)[nH]c12,outcome,[1],inactive
same,outcome,[2],inactive
same,outcome,[3],inactive
same,outcome,[4],inactive
same,outcome,[5],inactive
same,outcome,[6],inactive
same,outcome,[7],inactive
same,outcome,[8],inactive
same,outcome,[9],inactive
same,outcome,[10],inactive
same,outcome,[11],inactive
same,outcome,[12],inactive
same,outcome,[13],inactive
same,outcome,[14],inactive
same,outcome,[15],inactive
same,outcome,[16],inactive
CC[C@H](C)C(=O)O[C@H]1C[C@H](O)C=C2C=C[C@H](C)[C@H](CC[C@@H](O)C[C@@H](O)CC(=O)O)[C@H]21,outcome,[1],inactive
same,outcome,[2],inactive
same,outcome,[3],inactive
same,outcome,[4],inactive
same,outcome,[5],inactive
same,outcome,[6],inactive
same,outcome,[7],inactive
same,outcome,[8],inactive
same,outcome,[9],inactive
same,outcome,[10],inactive
same,outcome,[11],inactive
same,outcome,[12],inactive
same,outcome,[13],inactive
same,outcome,[14],inactive
same,outcome,[15],inactive
same,outcome,[16],inactive
c1ccc(C(O[C@@H]2CCCN(CCc3ccc4c(c3)OCO4)C2)c2ccccc2)cc1,outcome,[1],inactive
same,AC50,[2],83.5 µM (active)
same,outcome,[3],inactive
same,AC50,[4],99.9 µM (active)
same,AC50,[6],96.3 µM (active)
same,outcome,[7],inactive
same,AC50,[8],100 µM (active)
same,AC50,[17],103 µM (active)
same,outcome,[9],inactive
same,AC50,[10],98.3 µM (active)
same,AC50,[11],96 µM (active)
same,AC50,[12],57.8 µM (active)
same,AC50,[13],103 µM (active)
same,AC50,[14],100 µM (active)
same,outcome,[15],inactive
same,AC50,[18],63.3 µM (active)
same,AC50,[16],99.7 µM (active)
CCCc1ccccc1,outcome,[1],inactive
same,outcome,[2],inactive
same,outcome,[3],inactive
same,outcome,[4],inactive
same,outcome,[6],inactive
same,AC50,[7],61.3 µM (active)
same,outcome,[8],inactive
same,outcome,[17],inactive
same,outcome,[9],inactive
same,outcome,[10],inactive
same,outcome,[11],inactive
same,outcome,[12],inactive
same,outcome,[19],inactive
same,outcome,[13],inactive
same,outcome,[14],inactive
same,outcome,[15],inactive
same,outcome,[18],inactive
same,outcome,[16],inactive
Nc1ccn([C@@H]2O[C@H](CO)[C@@H](O)[C@@H]2O)c(=O)n1,outcome,[1],inactive
same,AC50,[2],0.0387 µM (active)
same,AC50,[3],0.0391 µM (active)
same,AC50,[4],0.149 µM (active)
same,outcome,[5],inactive
same,outcome,[6],inactive
same,outcome,[7],inactive
same,AC50,[8],0.0391 µM (active)
same,AC50,[9],0.0618 µM (active)
same,AC50,[10],0.0391 µM (active)
same,AC50,[11],0.202 µM (active)
same,AC50,[12],0.177 µM (active)
same,outcome,[19],inactive
same,AC50,[13],0.0979 µM (active)
same,outcome,[14],inactive
same,outcome,[15],inactive
same,outcome,[16],inactive
Cn1cc[nH]c1=S,outcome,[1],inactive
same,outcome,[2],inactive
same,outcome,[3],inactive
same,outcome,[4],inactive
same,outcome,[6],inactive
same,outcome,[7],inactive
same,outcome,[8],inactive
same,outcome,[17],inactive
same,outcome,[9],inactive
same,outcome,[10],inactive
same,outcome,[11],inactive
same,outcome,[20],inactive
same,outcome,[12],inactive
same,outcome,[13],inactive
same,outcome,[14],inactive
same,outcome,[15],inactive
same,outcome,[18],inactive
same,outcome,[16],inactive
CC(C)C(=O)Nc1ccc([N+](=O)[O-])c(C(F)(F)F)c1,AC50,[1],80.5 µM (active)
same,AC50,[2],71 µM (active)
same,outcome,[3],inactive
same,AC50,[4],44.4 µM (active)
same,outcome,[5],inactive
same,AC50,[6],62.8 µM (active)
same,outcome,[7],inactive
same,AC50,[8],92.2 µM (active)
same,AC50,[9],34.9 µM (active)
same,AC50,[10],58.8 µM (active)
same,AC50,[11],70.8 µM (active)
same,outcome,[20],inactive
same,AC50,[12],61 µM (active)
same,AC50,[19],67.8 µM (active)
same,AC50,[13],91 µM (active)
same,outcome,[14],inactive
same,outcome,[15],inactive
same,AC50,[16],74.9 µM (active)
